Screens as filed in PubChem.
Rows were chosen to be rich in hits. Some 1.8% of all compounds tested hit in one or more screens of this group.
GRK2 aptamer HTS: inhibitors of human GRK2 displacing RNA aptamer | bead flow cytometry, FAM-aptamer displacement from GRK2 | P25098 | actives 0.59% (n = 330,000) | inhibition of aptamer binding, % at 10 µM;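 active means inhibition of aptamer binding above 40%, roughly 3 SD of noise, on plates passing a quality check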;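 further: median bead fluorescence of bound FAM aptamer so fluorescent compounds give negative values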
Target sequence (P25098 whole entry, looked up): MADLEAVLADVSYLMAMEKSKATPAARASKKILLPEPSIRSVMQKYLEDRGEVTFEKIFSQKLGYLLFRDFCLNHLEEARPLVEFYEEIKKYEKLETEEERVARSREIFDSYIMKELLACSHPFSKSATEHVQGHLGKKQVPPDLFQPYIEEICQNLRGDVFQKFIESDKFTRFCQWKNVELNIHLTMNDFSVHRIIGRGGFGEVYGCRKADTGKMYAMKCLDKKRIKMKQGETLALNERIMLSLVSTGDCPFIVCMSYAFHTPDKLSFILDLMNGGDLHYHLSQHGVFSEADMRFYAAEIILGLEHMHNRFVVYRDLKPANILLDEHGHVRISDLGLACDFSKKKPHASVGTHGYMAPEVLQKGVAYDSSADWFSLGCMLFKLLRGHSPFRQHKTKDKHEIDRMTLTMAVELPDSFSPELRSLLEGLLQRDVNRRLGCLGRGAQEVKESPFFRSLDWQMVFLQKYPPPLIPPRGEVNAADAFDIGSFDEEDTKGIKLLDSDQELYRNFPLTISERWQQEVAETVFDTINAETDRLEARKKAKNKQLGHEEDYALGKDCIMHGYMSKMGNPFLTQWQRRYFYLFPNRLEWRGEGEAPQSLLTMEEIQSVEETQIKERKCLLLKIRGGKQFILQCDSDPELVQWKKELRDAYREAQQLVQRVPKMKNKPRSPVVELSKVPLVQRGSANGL
Neddyl block: inhibitors of human cullin neddylation. actives 0.58% (n = 360,000). TR-FRET cullin neddylation, biochemical. P61081+Q13564. inhibition, % at 25 µM; in the data active means inhibition above about 36%
Cardio protect: myocardial damage modulation in H9c2 cells. H9c2 cardiomyocytes, H2O2 injury protection, ATPLite, 2 h. protection from H2O2 cell death, % at 20 µM. actives 0.63% (n = 360,000). AID 588492;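 active means compounds giving at least 50% protection of heart cells from peroxide-induced death in the single-dose screen, raw or plate-pattern-corrected value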;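 further: 0% = DMSO wells with peroxide and 100% = DMSO wells without peroxide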
HDAC3 inhib: inhibitors of human histone deacetylase 3. inhibition, % at 8.3 µM. O15379. actives 0.15% (n = 320,000). recombinant HDAC3, fluorogenic peptide/trypsin coupled, fluorescence; in the data active means inhibition above about 26%, passing the limit was not always enough; inconclusive means no clear call, values can overlap the other calls
GRK2 inh confirm: confirmation of human GRK2 inhibitors displacing RNA aptamer; shares compounds with GRK2 aptamer HTS; bead-bound GRK2, FAM-aptamer displacement, flow cytometry; aptamer displacement, % at 10 µM; actives 4% (n = 2,000); AID 504451;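 active means aptamer displacement above 40%, near three times the noise of non-fluorescent compounds, on plates passing quality checks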;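 further: negative values mostly reflect intrinsic compound fluorescence rather than true enhancement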
Aptamer quench SP: counter-screen for GRK2 aptamer inhibitors: fluorescent aptamer quenchers; shares compounds with GRK2 aptamer HTS; 2,000 tested, under 10 active; AID 504580; fluorescence response (% of DMSO), % at 10 µM; Carboxyfluorescein RNA aptamer on beads, flow cytometry quenching; active compounds read low;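 active means compounds that quench the bead-bound fluorescent RNA probe, cutting fluorescence to under half of the solvent control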;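 further: counterscreen run without GRK2 so only probe quenching by compound is measured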
* marks the source's active call; other numbers are inactive results; u = inconclusive; x = no result given.

SMILES	GRK2 aptamer HTS	Neddyl block	Cardio protect	HDAC3 inhib	GRK2 inh confirm	Aptamer quench SP
COCc1c(C(=O)N/N=C(\C)c2ccc(Cl)s2)nnn1-c1nonc1N	5.0	x	2.9	0.5	x	x
NS(=O)(=O)c1ccc(NC(=O)CN2CCN(Cc3ccccc3)CC2)cc1	2.0	2.2	-4.6	9.5	x	x
O=C(C1COc2ccccc2O1)N1CCN(c2ccc([N+](=O)[O-])cc2)CC1 (stereo unspecified)	98.0*	-36.3	9.8	-3.4	-2.1	98.2
CCCn1nnnc1NCc1c(F)cccc1Cl	100.0*	-9.3	-1.3	1.8	9.9	96.8
CC(C)Cc1nc2oc3c(=O)[nH]cnc3c2c2c1CCCC2	0.0	-26.9	3.4	-5.8	x	x
COc1cccc(C(C)(O)c2nc(-c3ccc(F)cc3OC)cs2)c1 (stereo unspecified)	x	-10.4	-4.7	x	x	x
NS(=O)(=O)c1ccc(CCNC(=O)COC(=O)Cc2ccc(Cl)cc2)cc1	x	4.3	3.6	x	x	x
Cn1c(C(=O)N2CCCC(C(=O)NCCCSC3CCCCC3)C2)cc2sccc21 (stereo unspecified)	25.0	-36.7	-3.7	-4.4	1.3	95.8
CCN(CC)CCNC(=O)c1ccc(NC(=O)COc2ccc3c(c2)CCC3)cc1	0.0	-0.3	2.6	u	x	x
CCOC(=O)C1(C)CCCN(C(=O)c2cccc(C(F)(F)F)c2)C1 (stereo unspecified)	x	4.3	-3.4	x	x	x
COc1cc(/C=N/Nc2nc(C)nc3c2cnn3-c2ccccc2)ccc1O	x	x	37.2	x	x	x
COc1cccc(C(=O)NCc2ccc3c(c2)cc(C)n3C)c1	84.0*	-106.1	-4.9	-1.3	0.4	95.8
COc1ccc(NC(=O)CSc2nnc(-c3cccnc3)o2)c(OC)c1	0.0	2.7	6.7	6.7	x	x
O=C(NNCc1ccccc1)c1ccccn1	x	4.1	-2.5	x	x	x
O=C(C[n+]1cccc(CO)c1)Nc1nc2ccccc2s1	42.0*	5.8	-3.9	0.4	3.1	100.8
COc1ccc(C(=O)CN(CCC(=O)O)S(=O)(=O)c2ccc([N+](=O)[O-])cc2)cc1	2.0	-37.3	-8.0	-1.4	x	x
CCOC(=O)C1=NN(C(C)=O)C2(CC(=O)N(c3cc(C)cc(C)c3)C2=O)C1 (stereo unspecified)	100.0*	5.3	-4.3	-10.3	x	x
CC(=O)CCc1c(C)[nH]c2ccc(NC(C)=O)cc2c1=O	1.0	19.6	3.3	-8.1	x	x
CC1CCN(C(c2cccs2)c2nnnn2Cc2ccccc2)CC1 (stereo unspecified)	0.0	-6.8	-10.1	4.4	x	x
CCN(CC(=O)Nc1ccc(NC(C)=O)cc1)C(=O)COc1ccc(C(=O)c2ccccc2)cc1	0.0	0.0	3.3	-6.9	x	x
Nc1cc(C(=O)OCC(=O)N2CCOCC2)ccc1Cl	58.0*	26.6	2.8	-1.7	-1.2	99.2
O=C(COc1ccccc1)Nc1nnc(-c2ccccc2)o1	6.0	1.5	24.4	5.5	x	x
CCC(=O)NC(c1cc(Cl)c2cccnc2c1O)C1CC1 (stereo unspecified)	0.0	-7.4	32.9	-4.3	x	x
CC(Oc1cccnc1[N+](=O)[O-])C(=O)N1CCc2ccccc21 (stereo unspecified)	33.0	-8.8	3.3	0.5	1.6	104.4
Cc1cn(CC(=O)NCCCN2CCCC2=O)c(=O)[nH]c1=O	x	-5.1	8.0	x	x	x
SMILES	GRK2 aptamer HTS	Neddyl block	Cardio protect	HDAC3 inhib	GRK2 inh confirm	Aptamer quench SP
O=C1NC(=S)S/C1=C\c1ccc(SCc2ccccc2)o1	46.0*	-2.8	-23.1	8.4	20.7	96.6
O=c1oc(-c2ccc(O)c(O)c2)cc2cccc(O)c12	3.0	x	22.2	x	x	x
O=CN1c2ccccc2CSc2ccccc21	74.0*	-2.1	2.2	0.4	-4.0	100.3
CC(C)Cc1nc2oc3c(=O)[nH]cnc3c2c2c1CCC2	93.0*	x	5.9	-1.0	0.6	100.1
Nc1ccccc1O	2.0	-16.3	-11.6	4.1	x	x
COc1ccc(-c2cc3ccccc3[nH]2)cc1	0.0	23.6	-7.5	-17.0	x	x
